Results published in the OligoGym collection.
Further: reference of the scale not given here.

The sequences below were run against KCND2 (assay: pooled miR-30 sensor sort-seq; sequence = guide strand). Details: shRNA.
TCAGCGAACAGATAGAACCAAA showed a sensor-assay potency score (higher = more potent) of -1.25.
Sequence TTGTACTCCTCATAACAGCAGT has a sensor-assay potency score (higher = more potent) of -0.753.
Work on TTGTGTCGTCGTGAACAGCAGG yielded a sensor-assay potency score (higher = more potent) of -0.722.
TTGTATACTACCTTGATGGCTT was tested, and the sensor-assay potency score (higher = more potent) was 0.674.
TTTGTCTGCTCGTTGATTCTGG gave a sensor-assay potency score (higher = more potent) of -0.31.
TAGAACACCAGGGCCATCGTGC was tested, and the sensor-assay potency score (higher = more potent) was -0.481.
Sequence TTGTTCGTCCACAAACTCGTGA has a sensor-assay potency score (higher = more potent) of -0.0668.
Sequence TTCTGAGGCACAACTCTTCAGT has a sensor-assay potency score (higher = more potent) of -0.605.
Work on TTAAAGATCCTGAAGACCCGGA yielded a sensor-assay potency score (higher = more potent) of 0.918.
TTACTGAGTAAACCATTCCGTT was tested, and the sensor-assay potency score (higher = more potent) was -1.06.

Each sequence was assayed against KCNE1 in the same assay as above. Details: shRNA.
With TTGTCCTTCTCTTGCCAGGCAT the sensor-assay potency score (higher = more potent) was -1.07.
Work on TAGAGAAACAGTGAAACAGTGT yielded a sensor-assay potency score (higher = more potent) of 0.334.
Sequence TTCGAGTGCTCCAGCTTCTTGG has a sensor-assay potency score (higher = more potent) of -0.829.
In the case of TTTTCAACGACATAGCACGACC, the sensor-assay potency score (higher = more potent) is reported as -1.08.
Sequence TTCTTGGAGCGGATGTAGCTCA has a sensor-assay potency score (higher = more potent) of -0.819.
TTGTTCTATGGCCAGATGGTTT showed a sensor-assay potency score (higher = more potent) of -1.5.
TCGGACTCGATGTAGACGTTGA showed a sensor-assay potency score (higher = more potent) of -0.164.
With TTTAGAGAAACAGTGAAACAGT the sensor-assay potency score (higher = more potent) was -0.257.
In the case of TTGCCAGGCATCGGACTCGATG, the sensor-assay potency score (higher = more potent) is reported as -1.64.
With TCGATGTAGACGTTGAATGGGT the sensor-assay potency score (higher = more potent) was -0.608.
TCAACGACATAGCACGACCTGT was tested, and the sensor-assay potency score (higher = more potent) was -0.979.
TCCAGCTTGCCGTCACTGCTGC gave a sensor-assay potency score (higher = more potent) of -1.06.
